# Bioassay records deposited in PubChem BioAssay by several laboratories.
# C2C12 statin = suppressors of statin myotoxicity in C2C12 myotubes, primary screen, cell-based, single point, plate reader; rescue of ATP level, % at 7.49 µM; 330,000 compounds, 0.78% hits; C2C12 myotubes + simvastatin, ATP luminescence, 48 h; scaled: DMSO 0, geranylgeraniol control 100;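 active means mean ATP rescue above about 67%, or every replicate alone reaching that limit, limit read from the data, passing the limit was not always enough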;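 further: myotubes were challenged with 10 µM simvastatin during compound exposure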
# MITF TRPM1 HTS = activators of MITF-driven TRPM1 promoter reporter, primary screen, cell-based, SK-MEL-5, luciferase, single point. activation, % at 12.5 µM. 300,000 compounds, 0.75% hits. SK-MEL-5 TRPM1-promoter luciferase, 24 h; % of positive control, neutral wells = 0;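 active means mean activation of at least 80% with every replicate also reaching 80%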;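 further: 0% = neutral control wells and 100% = parthenolide positive control wells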
# esBAF inh = Bmi1 luciferase reporter increase in mESCs, primary screen, esBAF inhibitor project, mouse ES cells, Bmi1 luciferase knock-in, single point; 24 h; 100% = twice the neutral-well signal; reporter increase, % at 12.5 µM; 350,000 compounds, 2% hits; AID 602393, 2012; in the data active means activation above about 40%;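 further: 0% = median of the plate's neutral control wells and 100% = double that signal; a rise in the Bmi1 reporter signal indicates esBAF inhibition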
# Wnt bcat act = Wnt/beta-catenin pathway activators, primary screen, cell-based, plate reader, single point. Wnt/beta-catenin reporter cell assay, activator. activation, % at 9.35 µM. 300,000 compounds, 1.2% hits; in the data active means activation above about 30%, passing the limit was not always enough;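 further: 0% = neutral control wells and 100% = positive control wells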
# GAA850 FXN act = FXN promoter activators, primary screen, cell-based, luciferase luminescence, HEK293 lucGAA850. HEK293 lucGAA850 FXN promoter luciferase reporter, 24 h; percent of 10 µM SAHA response. activation, % at 6 µM. 360,000 compounds, 0.56% hits. AID 540364, 2011;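 active means activation above the average of all compounds screened plus 3 SD, cutoff fixed separately per campaign, cut at about 7.5% in these data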;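 further: 0% = DMSO wells and 100% = 10 µM SAHA wells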
# * = called active by the depositor; ? = inconclusive; . = no result shown. An excerpt weighted towards active compounds, which were near 3.3% of everything screened.
SMILES,C2C12 statin,MITF TRPM1 HTS,esBAF inh,Wnt bcat act,GAA850 FXN act
COC(=O)C(Cc1c[nH]c2ccccc12)NC(=O)CNC(C)=O (configuration not stated),-16,6,-8,.,0
C/C(=N\Nc1ccc(Cl)c(C(=O)O)c1)c1cccc2ccccc12,-2,.,8,4,3
Cc1cc(=O)[nH]c(N=N/C(=N/Nc2ccc(O)cc2)c2ccccc2)n1,13,29,49*,.,-1
Cc1[nH]c2ccc(C(=O)OCCN(C)C)cc2c1C,.,28,9,-1,1
CCS(=O)(=O)N[C@H]1CC[C@H](CC(=O)Nc2ccc(-c3ccccc3)cc2)O[C@@H]1CO,12,.,1,.,.
CCN(CC)C(=O)c1ccc(COc2ccc(Cl)c(C)c2)o1,-9,.,78*,1,4
O=C(C[C@H]1C[C@@H]2c3cc(NC(=O)C4CCOCC4)ccc3O[C@@H]2[C@@H](CO)O1)NCCc1ccccc1,-5,.,-5,.,.
CSc1nc(Sc2ccccc2)c2ccccc2n1,17,13,0,.,2
COc1ccc([C@@H]2[C@@H]3C(=O)N(C(C)(C)C)C(=O)[C@@H]3[C@]3(Cc4ccc(Cl)cc4)C(=O)N(c4ccc(C)cc4)C(=O)N23)cc1,-7,-10,9,-3,-2
CN(C)CC(=O)Nc1ccc2c(c1)[C@@H]1C[C@H](CC(=O)NCCc3ccccc3)O[C@H](CO)[C@@H]1O2,8,.,-7,.,.
COc1ccccc1CNC(=O)C[C@@H]1CC[C@@H](NC(=O)CN(C)C)[C@H](CO)O1,4,.,0,.,.
Clc1ccc(-c2cnc3ccccc3n2)cc1,.,45,.,.,5
COc1ccc(/C=C2\SC(=O)N(CCNC(=O)CCS(=O)(=O)c3ccc(C)cc3)C2=O)cc1,.,55,.,33*,7
Cc1ccc(NC(=O)C2CCCN(S(=O)(=O)c3cccs3)C2)cc1 (configuration not stated),78*,-8,17,-1,-2
Cc1cc(N/C=C/C(=O)c2ccc(Br)cc2)no1,0,105*,81*,33*,3
Cc1cc(C(=O)N/N=C/c2c(C)nn(-c3ccccc3)c2Cl)n[nH]1,1,.,52*,6,5
CN(C)c1ccc(/C=N\NC(=O)c2cccc3cc[nH]c23)cc1,-20,.,54*,10,0
C=CCc1c(C)nc2c(-c3ccccc3)cnn2c1N1CCOCC1,-10,76,84*,40*,7
CCC(=O)N1CC[C@H]2[C@H](CO)Nc3ccc(C#Cc4cccnc4)cc3[C@H]21,-7,.,-4,.,.
Cc1ccccc1NC(=O)c1ccc(NC(=O)c2ccco2)cc1,-6,12,9,.,1
O=C(C[C@@H]1C=C[C@@H](NC(=O)c2ccc(F)cc2)[C@H](CO)O1)NCc1ccncn1,7,.,5,.,.
CC(=O)CSc1ncnc2c1cnn2-c1ccccc1,1,59,12,42*,2
COc1cccc2oc(-c3ccco3)cc(=O)c12,27,76,28,17,3
O=C(Nc1cccc(NC(=O)c2ccccc2F)c1)c1ccccc1,107*,-10,15,2,-1
COc1cc(/C=N/O)ccc1Oc1ccc([N+](=O)[O-])cc1[N+](=O)[O-],9,-1,6,36*,4
SMILES,C2C12 statin,MITF TRPM1 HTS,esBAF inh,Wnt bcat act,GAA850 FXN act
Cc1noc(C)c1NC(=O)Nc1ccc2c(c1)C(=O)N([C@@H](C)CO)C[C@H](C)[C@@H](CN(C)C(=O)Nc1c(C)noc1C)O2,3,.,-3,.,.
O=C(CNC(=O)c1ccco1)Nc1ccc(Br)cc1,-4,44,42*,18,3
O=C1CSC(=Nc2ccc(F)cc2)N1,-1,6,8,-1,-2
C[C@H](CO)N1C[C@H](C)[C@H](CN(C)C(=O)C2CCC2)Oc2ncc(-c3ccncc3)cc2C1=O,36,.,.,.,.
COc1ccc(C)c2sc(=NC(=O)c3ccccc3)n(C)c12,-12,.,51*,?,4
CCC(C)CCN1C(N(C)C)=NC[C@@H]1C (some centres not stated),149*,2,-2,-1,-1
NC(=O)c1ccccc1NC(=O)COc1ccc(Cl)cc1,-16,?,?,29,2
COc1ccc(CC(N)c2csc(NC(=O)Nc3ccccc3C(C)C)n2)cc1 (configuration not stated),-10,.,-3,-2,0
COc1ccc(Cn2nnnc2C(CC(C)C)N2CCN(c3ccccc3)CC2)cc1 (configuration not stated),12,1,-3,-3,0
CC(=O)Nc1ccc(NC(=O)c2cc(=O)c3ccccc3o2)cc1,31,30,-1,3,0
O=C(NCC[C@@H]1CC[C@@H](NC(=O)Nc2cc(F)ccc2F)[C@@H](CO)O1)Nc1ccc(F)cc1,-6,.,2,.,.
O=C1/C(=C/c2ccc(F)cc2)Oc2cc(OC(=O)N3CCOCC3)ccc21,.,26,.,1,0
C[C@H](CO)N1C[C@H](C)[C@@H](CN(C)S(=O)(=O)c2ccc(Cl)cc2)Oc2c(NC(=O)C3CCCCC3)cccc2C1=O,143*,.,2,.,.
Cc1ccccc1NC(=S)c1ccc2ccccc2n1,-4,29,70*,26,4
Cc1ccc(COn2c(-c3ccc(Cl)cc3)nc3ccc([N+](=O)[O-])cc32)cc1,-38,102*,54*,42*,5
COc1cc(OC)cc(C(=O)NC2=NCCS2)c1,.,7,.,.,0
COc1cccc(C(=O)Nc2cc(C(=O)NCCc3ccccc3)ccc2Cl)c1,-71,44,29,0,4
CCc1noc(C)c1C(=O)NNC(=O)COc1ccccc1C,-2,-4,-8,34*,0
C=CCc1ccc(OCCCCNC2CCCC2)c(OC)c1,.,8,.,-2,0
O=C(NCC1CC1)[C@H]1[C@H](CO)[C@H]2Cn3c(ccc(-c4cccnc4)c3=O)[C@@H]1N2Cc1nccs1,13,.,-2,.,.
Brc1c(CSc2nc3ccccc3o2)nc2ncccn12,.,.,22,49*,7
Nc1ccc(C(=O)OCc2nc3ccccc3[nH]2)cc1,-11,10,55*,.,-1
CC(=O)n1c2ccccc2c2nc3ccccc3nc21,2,23,72*,.,2
Cc1onc(-c2c(Cl)cccc2Cl)c1NC(=O)NC1CCSC1 (configuration not stated),.,.,.,34*,0
C[C@@H]1CCCCO[C@@H](CN(C)Cc2ccc(C(F)(F)F)cc2)[C@H](C)CN([C@H](C)CO)C(=O)c2cc(NC(=O)c3ccncc3)ccc2O1,28,.,4,.,.
C(=N\Nc1nccc(-c2cccnc2)n1)/c1ccccc1,.,.,.,49*,1
Cc1cc(Br)ccc1OCc1nc(-c2cccnc2)no1,-13,.,85*,38*,6
O=C(CN(C1CCCCC1)S(=O)(=O)c1ccccc1)NCC1CCCO1 (configuration not stated),-1,-2,-3,11,-1
CCOC(=O)Cc1c(C)nc2c(-c3ccc(Cl)cc3)c(C)nn2c1C,.,-19,.,-4,2
